Measured values taken from PubChem BioAssay.
The source made the active and inactive calls.

What was measured:
[1] = tested on: Plasmodium falciparum Sir2 (PF13_0152, Sir2A); experiment: pfSir2 binders on small-molecule microarrays, primary screen, biochemical, small-molecule microarray, 635 nm fluorescence (AID 1098); settings: small-molecule microarray binding, fluorescence 635 nm; higher = more signal;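 further: score merges spot fluorescence intensity with its signal-to-noise ratio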
[2] = small-molecule microarray binders of probe aDKK1, primary screen, biochemical, biotinylated probe, 635/667 nm fluorescence (AID 1099); settings: higher = more signal;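 further: score merges 667nm spot fluorescence with signal to noise across triplicate slides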
[3] = small-molecule microarray binders of probe aCHRDL2, primary screen, biochemical, biotinylated probe, 635/667 nm fluorescence (AID 1100); settings: higher = more signal
[4] = splicing luciferase reporter signal modulators, primary screen, spliceosome inhibition project, cell-based, HEK293, splice +/- reporter (AID 1101); settings: luminescence, 24 h, higher = more signal, called active from +8 up or from −8 down;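 further: HEK293 cells carrying a splicing-competent luciferase reporter gene; test concentration not given here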
[5] = target: Fibroblast growth factor 10 (Homo sapiens) (UniProt O15520); experiment: FGF10 binders on small-molecule microarrays, primary screen, biochemical, small-molecule microarray, 635 nm fluorescence (AID 1102); settings: FGF10 binding, fluorescence 635 nm, higher = more signal
[6] = tested on: glycogen synthase kinase-3 (GSK3A per assay name; protocol says GSK3B); experiment: GSK3 binders on small-molecule microarrays, primary screen, biochemical, small-molecule microarray, 635 nm fluorescence, GSK3A (AID 1103); settings: small-molecule microarray binding, fluorescence 635 nm; higher = more signal; further: the record names both GSK3A and GSK3B
[7] = target: Epidermal growth factor receptor (Homo sapiens) (UniProt P00533); experiment: EGFR binders on small-molecule microarrays, primary screen, biochemical, small-molecule microarray, 635 nm fluorescence (AID 1104); settings: EGFR binding, higher = more signal;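 further: score merges 667 nm emission intensity with spot signal to noise over triplicate slides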
[8] = target: Follistatin-related protein 3 (Homo sapiens) (UniProt O95633); experiment: FSTL3 binders on small-molecule microarrays, primary screen, biochemical, small-molecule microarray, 635 nm fluorescence (AID 1105); settings: FSTL3 binding, higher = more signal;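 further: score merges emission near 667 nm and signal to noise per printed spot across three slides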
[9] = target: Dickkopf-related protein 1 (Homo sapiens) (UniProt O94907); experiment: DKK1 binders on small-molecule microarrays, primary screen, biochemical, small-molecule microarray, 635 nm fluorescence scan (AID 1106); settings: DKK1 binding, higher = more signal;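 further: score merges emission near 667 nm with signal to noise over three replicate slides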
[10] = tested on: Inhibin beta A chain (activin A); experiment: INHBA (activin A) binders on microarrays, primary screen, biochemical, small-molecule microarray, 635 nm fluorescence scan (AID 1107); settings: small-molecule microarray binding, higher = more signal;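 further: mouse activin A protein probed at 4.33 µg/mL on printed slides; score merges bound-protein fluorescence near 667 nm with spot signal-to-noise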
[11] = tested on: Human papillomavirus type 1a protein E7 (residues 44-93); experiment: HPV1a E7 fragment binders on microarrays, primary screen, biochemical, small-molecule microarray, residues 44-93, 635 nm fluorescence (AID 1108); settings: small-molecule microarray binding, fluorescence 635 nm; higher = more signal;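 further: E7 fragment applied at 1 µg/mL in TBST for 1 h at 4 C; score combines spot fluorescence with its signal to noise ratio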
[12] = modulators of HCV replicon luciferase signal, primary screen, HCV replication inhibitor project, Huh7 cells, luciferase reporter (AID 1109); settings: 48 h, higher = more signal;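 further: huh7 hepatoma cells harbouring a luciferase neomycin HCV replicon reporter; luciferase luminescence as measure of HCV replicon replication; test concentration not given here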
[13] = target: Left-right determination factor 2 (Homo sapiens) (UniProt O00292); experiment: LEFTY2 binders on small-molecule microarrays, primary screen, biochemical, small-molecule microarray, 635 nm fluorescence scan (AID 1110); settings: LEFTY2 binding, higher = more signal
[14] = target: Calmodulin-1 (Homo sapiens) (UniProt P0DP23); experiment: CALM1 binders on microarrays, EGTA buffer, profiling panel, biochemical, small-molecule microarray, Cy5-labelled CALM1 (AID 1111); settings: Cy5-CALM1 binding fluorescence, higher = more signal;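 further: labelled calmodulin applied in Tris saline Tween buffer holding calcium plus EGTA and DTT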
[15] = target: Calmodulin-1 (Homo sapiens) (UniProt P0DP23); experiment: calcium-bound CALM1 binders on microarrays, profiling panel, artefact control for SMM control-protein annotation, biochemical, small-molecule microarray, Cy5-labelled CALM1, plus calcium (AID 1112); settings: Cy5-CALM1 binding fluorescence, higher = more signal;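 further: score merges spot fluorescence with signal to noise from triplicate slides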
[16] = small-molecule microarray binders of probe aWnt5a, primary screen, biochemical, biotinylated probe, 635/667 nm fluorescence (AID 1113); settings: higher = more signal;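 further: score merges 667 nm fluorescence intensity with signal-to-noise per printed feature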
[17] = small-molecule microarray binders of probe aShh, primary screen, biochemical, biotinylated probe, 635/667 nm fluorescence (AID 1114); settings: higher = more signal;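 further: probe is biotin-labelled aShh protein from a stem cell growth factor screen; measures binding of labelled protein to compounds printed on the slide; score merges feature fluorescence at 667 nm with signal-to-noise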
[18] = small-molecule microarray binders of probe aNog, primary screen, biochemical, biotinylated probe, 635/667 nm fluorescence (AID 1115); settings: higher = more signal;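 further: probe is biotinylated aNog protein used at 0.15 µg/mL for 1 h at 4 C; z-score combines 667 nm fluorescence of each spot with its signal to noise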
[19] = target: Torsin-1A-interacting protein 1 (Homo sapiens) (UniProt Q5JTV8); experiment: LAP1 binders from COS7 cell lysate, primary screen, small-molecule microarray, 635/667 nm fluorescence (AID 1116); settings: COS7-hLAP1 lysate binding, 635 nm fluorescence, higher = more signal
[20] = target: Alpha-bungarotoxin (Bungarus multicinctus) (UniProt P60615); experiment: alpha-bungarotoxin binders on microarray, profiling panel, artefact control for SMM control protein annotation, biochemical, small-molecule microarray, Alexa647 label, 635/667 nm fluorescence (AID 1117); settings: alpha-BTX-A647 binding fluorescence, higher = more signal
Chain of Alpha-bungarotoxin (Bungarus multicinctus) (P60615 whole entry, looked up): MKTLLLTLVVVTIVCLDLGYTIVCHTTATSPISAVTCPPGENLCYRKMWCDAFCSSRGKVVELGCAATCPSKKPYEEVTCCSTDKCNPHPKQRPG

Chain of Left-right determination factor 2 (Homo sapiens) (O00292 whole entry, looked up): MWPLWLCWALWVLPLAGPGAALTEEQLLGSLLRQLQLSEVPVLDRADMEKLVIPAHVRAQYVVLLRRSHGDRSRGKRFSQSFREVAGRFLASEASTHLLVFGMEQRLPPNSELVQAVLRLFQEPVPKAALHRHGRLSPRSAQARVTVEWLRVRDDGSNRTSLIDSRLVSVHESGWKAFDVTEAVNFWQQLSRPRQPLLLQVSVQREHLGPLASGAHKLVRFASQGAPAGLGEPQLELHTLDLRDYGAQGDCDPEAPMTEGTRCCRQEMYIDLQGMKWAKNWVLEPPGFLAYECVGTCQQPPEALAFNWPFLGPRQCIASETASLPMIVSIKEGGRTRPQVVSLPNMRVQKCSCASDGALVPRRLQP
Chain of Torsin-1A-interacting protein 1 (Homo sapiens) (Q5JTV8 whole entry, looked up): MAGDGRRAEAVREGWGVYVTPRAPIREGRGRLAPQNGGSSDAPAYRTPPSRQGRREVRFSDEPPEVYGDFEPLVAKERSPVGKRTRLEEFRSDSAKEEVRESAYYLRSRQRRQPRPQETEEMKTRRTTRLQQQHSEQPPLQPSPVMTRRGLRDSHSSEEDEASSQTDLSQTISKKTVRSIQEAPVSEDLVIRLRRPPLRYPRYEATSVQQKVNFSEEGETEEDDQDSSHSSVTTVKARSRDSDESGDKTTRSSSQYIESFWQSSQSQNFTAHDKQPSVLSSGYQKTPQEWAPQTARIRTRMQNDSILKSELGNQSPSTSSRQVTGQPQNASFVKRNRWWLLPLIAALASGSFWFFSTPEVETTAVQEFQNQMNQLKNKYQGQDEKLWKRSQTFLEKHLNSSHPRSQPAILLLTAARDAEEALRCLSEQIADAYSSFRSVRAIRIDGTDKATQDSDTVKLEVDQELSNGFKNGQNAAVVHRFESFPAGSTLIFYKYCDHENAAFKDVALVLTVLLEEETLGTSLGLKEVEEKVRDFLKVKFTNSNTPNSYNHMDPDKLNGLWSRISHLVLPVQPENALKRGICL
Chain of Fibroblast growth factor 10 (Homo sapiens) (O15520 whole entry, looked up): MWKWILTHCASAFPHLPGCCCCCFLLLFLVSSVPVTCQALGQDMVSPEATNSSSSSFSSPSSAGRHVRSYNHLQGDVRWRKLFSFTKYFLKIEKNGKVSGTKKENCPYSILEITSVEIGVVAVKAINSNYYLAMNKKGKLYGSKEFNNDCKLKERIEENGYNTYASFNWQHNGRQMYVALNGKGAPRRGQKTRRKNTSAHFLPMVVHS
Chain of Epidermal growth factor receptor (Homo sapiens) (P00533 whole entry, looked up): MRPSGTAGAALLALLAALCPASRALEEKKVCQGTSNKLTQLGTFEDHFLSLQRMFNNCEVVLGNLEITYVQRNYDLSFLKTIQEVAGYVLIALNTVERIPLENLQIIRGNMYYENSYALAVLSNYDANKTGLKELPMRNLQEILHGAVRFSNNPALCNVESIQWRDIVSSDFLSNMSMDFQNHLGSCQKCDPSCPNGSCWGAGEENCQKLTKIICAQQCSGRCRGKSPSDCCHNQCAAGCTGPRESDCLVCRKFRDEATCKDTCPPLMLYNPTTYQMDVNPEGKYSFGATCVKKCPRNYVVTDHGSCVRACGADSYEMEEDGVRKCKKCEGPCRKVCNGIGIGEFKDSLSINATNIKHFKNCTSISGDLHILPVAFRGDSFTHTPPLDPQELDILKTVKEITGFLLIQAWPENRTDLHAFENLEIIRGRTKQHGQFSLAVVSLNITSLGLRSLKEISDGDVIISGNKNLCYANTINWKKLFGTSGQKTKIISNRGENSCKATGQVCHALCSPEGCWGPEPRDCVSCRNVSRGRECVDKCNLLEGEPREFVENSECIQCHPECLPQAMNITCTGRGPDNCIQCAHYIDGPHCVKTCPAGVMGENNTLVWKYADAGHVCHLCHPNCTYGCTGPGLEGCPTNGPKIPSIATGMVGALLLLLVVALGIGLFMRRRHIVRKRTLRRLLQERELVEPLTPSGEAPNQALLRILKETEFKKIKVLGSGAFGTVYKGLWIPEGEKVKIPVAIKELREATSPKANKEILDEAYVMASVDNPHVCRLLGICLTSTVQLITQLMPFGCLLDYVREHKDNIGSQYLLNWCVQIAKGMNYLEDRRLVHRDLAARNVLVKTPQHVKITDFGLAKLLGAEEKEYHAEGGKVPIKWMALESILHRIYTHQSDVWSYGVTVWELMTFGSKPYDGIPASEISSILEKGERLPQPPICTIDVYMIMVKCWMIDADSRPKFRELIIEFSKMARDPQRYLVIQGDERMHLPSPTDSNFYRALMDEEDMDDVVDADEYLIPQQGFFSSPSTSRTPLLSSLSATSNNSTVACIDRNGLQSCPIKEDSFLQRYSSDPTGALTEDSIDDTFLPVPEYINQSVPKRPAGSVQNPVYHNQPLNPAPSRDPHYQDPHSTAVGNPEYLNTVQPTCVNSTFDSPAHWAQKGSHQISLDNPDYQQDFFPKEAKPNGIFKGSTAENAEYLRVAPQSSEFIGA
Chain of Follistatin-related protein 3 (Homo sapiens) (O95633 whole entry, looked up): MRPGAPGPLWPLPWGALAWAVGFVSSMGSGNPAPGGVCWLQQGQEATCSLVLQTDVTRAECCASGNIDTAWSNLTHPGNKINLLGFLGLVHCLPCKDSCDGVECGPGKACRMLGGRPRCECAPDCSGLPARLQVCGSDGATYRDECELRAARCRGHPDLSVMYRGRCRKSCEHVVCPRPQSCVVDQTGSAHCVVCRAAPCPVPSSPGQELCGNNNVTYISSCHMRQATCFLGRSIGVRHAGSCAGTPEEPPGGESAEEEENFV
Chain of Dickkopf-related protein 1 (Homo sapiens) (O94907 whole entry, looked up): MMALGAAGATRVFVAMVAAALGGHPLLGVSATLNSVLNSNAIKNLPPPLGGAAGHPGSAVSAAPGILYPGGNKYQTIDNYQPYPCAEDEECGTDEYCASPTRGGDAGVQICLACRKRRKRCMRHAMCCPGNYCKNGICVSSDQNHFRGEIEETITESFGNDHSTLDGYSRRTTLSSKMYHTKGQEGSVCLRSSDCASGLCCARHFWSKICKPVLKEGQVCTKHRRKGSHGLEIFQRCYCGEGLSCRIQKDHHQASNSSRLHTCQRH

Compound	composite z-score [1]	composite z-score [2]	composite z-score [3]	z-score [4]	composite z-score [5]	composite z-score [6]	composite z-score [7]	composite z-score [8]	composite z-score [9]	composite z-score [10]	composite z-score [11]	z-score [12]	composite z-score [13]	composite z-score [14]	composite z-score [15]	composite z-score [16]	composite z-score [17]	composite z-score [18]	composite z-score [19]	composite z-score [20]
[N-]=[N+]=NCc1ccccc1[C@@H]1OC(c2ccc(OCCCO)cc2)=N[C@]1(CCS(=O)(=O)c1ccccc1)C(=O)NCc1ccccc1	1.54	1.14	0.993	-0.392 (inactive)	1.25	1.26	0.274	0.869	0.494	1.07	0.512	-1.78	0.526	1.02	0.222	0.301	0.487	2.12	0.142	2.18
CC(=O)NCCCC[C@@H]1NC(=O)[C@@H]2C[C@H](C(=O)NCCCCN(C)C)[C@H](c3cccc(OCCO)c3)N2C1=O	1.4	-0.0978	0.529	0.805 (inactive)	0.556	0.117	-0.12	0.227	0.0332	-0.609	-0.426	0.471	-0.419	0.017	0.0573	-0.0944	0.0048	-0.0474	-1.4	0.473
C=CCNC(=O)[C@@H]1[C@H]2C(=O)O[C@H](c3ccccc3)[C@H](c3ccccc3)N2[C@H](c2ccc(OCCO)cc2)[C@@]12C(=O)Nc1ccc(C#Cc3ccc(OC)cc3)cc12	1.28	0.707	0.792	-0.476 (inactive)	0.939	1.29	0.641	1.25	1.07	0.746	0.14	-1.87	0.849	1.63	0.0791	0.0597	0.366	0.201	0.781	2.88
C=CCOC(=O)[C@H]1[C@@H]2C(=O)O[C@@H](c3ccccc3)[C@@H](c3ccccc3)N2[C@@H](c2ccc(OCCOC(=O)[C@@H]3C[C@@H]4C(=O)N[C@@H](CCCCN(C)C)C(=O)N4[C@@H]3c3ccc(O)cc3)cc2)[C@]12C(=O)Nc1ccc(I)cc12	1.04	0.26	-0.0178	-0.433 (inactive)	0.735	1.32	0.537	1.08	1.06	-0.389	-0.562	-2.99	0.698	0.134	-0.547	-0.113	0.462	1.18	1.36	1.32
CC(C)C(=C=CC[C@@H](O)c1ccccc1OCCO)CCO	0.116	-0.258	0.133	-0.0616 (inactive)	1.36	0.0661	-0.195	0.0893	0.326	0.434	-0.79	-1.49	0.156	0.084	-0.21	-0.0836	-0.0471	-0.371	-0.549	0.606
C[C@@H]1ON(c2cccc(C(=O)OC(C)(C)C)c2)[C@H](c2ccc(Br)cc2)[C@H]1C(=O)N1C(=O)OC[C@H]1Cc1ccccc1	0.801	-0.155	-0.319	-0.0916 (inactive)	1.15	0.962	0.51	1.03	0.693	0.272	1.16	-1	0.552	0.702	-0.367	0.667	0.0756	1.09	2.7	0.518
O=C1C2C=CC(C(O)c3ccc(F)cc3)N(Nc3ccccc3F)C2C(=O)N1c1ccccc1 (stereo not given)	1.47	0.131	0.996	1.34 (inactive)	0.678	-0.412	-0.609	0.396	-0.868	0.503	1.18	0.912	-0.952	1.23	0.367	-0.001	-0.0441	1.34	0.694	0.394
COC(=O)C(CC#Cc1ccc2c(c1)[C@]1(C(=O)N2)[C@H](c2ccc(O)cc2)N2[C@H](c3ccccc3)[C@H](c3ccccc3)OC(=O)[C@H]2[C@@H]1C(=O)Nc1nc2ccccc2s1)C(=O)OC	1.59	-0.0329	-0.105	-0.596 (inactive)	1.27	1.04	0.626	0.929	0.581	0.598	1.39	-0.322	0.651	1.26	0.213	0.0998	0.191	0.535	1.63	1.62
CN1C(=O)C2C=CC(C(O)c3ccccc3)N(Nc3ccccc3)C2C1=O (stereo not given)	1.54	0.754	1.13	1.03 (inactive)	-0.678	-0.415	-1.32	-0.674	-1.22	0.918	-0.265	0.773	-1.52	0.253	-0.143	-0.0758	-0.0813	-0.448	-0.454	0.201
CN(C)CCCNC(=O)[C@@]1(c2ccc([N+](=O)[O-])cc2)CC(=O)N(C2CCCCC2)[C@@H]1c1ccc(CO)cc1	0.762	0.0157	0.759	0.315 (inactive)	-0.105	-0.148	-0.364	0.156	-0.236	1.27	1.04	-1.77	-0.419	0.465	0.0617	-0.25	-0.408	-0.483	0.218	0.8
CCCCCN1CC=CC23O[C@@H]4/C=C\CCCOC(=O)C4[C@H]2C(=O)N(CCCO)[C@@H]3C1=O (stereo not given in full)	0.93	-0.175	0.062	0.308 (inactive)	0.0154	1.06	-0.346	-0.352	-0.663	1.41	0.626	-0.549	-0.174	-0.113	0.132	-0.128	-0.214	-0.244	2.88	-0.0566
